Assay results published in PubChem BioAssay AID492949 (National Center for Advancing Translational Sciences (NCATS), 2010).
Results filed as inconclusive are left out. Activity calls are given as the source filed them. Calls follow the shape of the dose curve; as a rule, active = well fitted activation curve with a large enough effect; inconclusive = small, poorly fitted or top-dose-only effect; inactive = no such curve, though single readings can be large or run the other way.
Also: nearly all actives have a fitted effect of over 60% in size.
Potency is read from the fitted curve at half-maximal effect.

What follows are molecules tested against Relaxin receptor 1 (Homo sapiens) (UniProt Q9HBX9) (assay: qHTS Assay for Agonists of the Relaxin Receptor RXFP1: THP1 Hit Validation). Conditions: THP1-RXFP1 cells, cAMP TR-FRET, 30 min; series mostly up to 115 µM.
Relaxin receptor 1 (Homo sapiens), sequence (Q9HBX9 whole entry, looked up): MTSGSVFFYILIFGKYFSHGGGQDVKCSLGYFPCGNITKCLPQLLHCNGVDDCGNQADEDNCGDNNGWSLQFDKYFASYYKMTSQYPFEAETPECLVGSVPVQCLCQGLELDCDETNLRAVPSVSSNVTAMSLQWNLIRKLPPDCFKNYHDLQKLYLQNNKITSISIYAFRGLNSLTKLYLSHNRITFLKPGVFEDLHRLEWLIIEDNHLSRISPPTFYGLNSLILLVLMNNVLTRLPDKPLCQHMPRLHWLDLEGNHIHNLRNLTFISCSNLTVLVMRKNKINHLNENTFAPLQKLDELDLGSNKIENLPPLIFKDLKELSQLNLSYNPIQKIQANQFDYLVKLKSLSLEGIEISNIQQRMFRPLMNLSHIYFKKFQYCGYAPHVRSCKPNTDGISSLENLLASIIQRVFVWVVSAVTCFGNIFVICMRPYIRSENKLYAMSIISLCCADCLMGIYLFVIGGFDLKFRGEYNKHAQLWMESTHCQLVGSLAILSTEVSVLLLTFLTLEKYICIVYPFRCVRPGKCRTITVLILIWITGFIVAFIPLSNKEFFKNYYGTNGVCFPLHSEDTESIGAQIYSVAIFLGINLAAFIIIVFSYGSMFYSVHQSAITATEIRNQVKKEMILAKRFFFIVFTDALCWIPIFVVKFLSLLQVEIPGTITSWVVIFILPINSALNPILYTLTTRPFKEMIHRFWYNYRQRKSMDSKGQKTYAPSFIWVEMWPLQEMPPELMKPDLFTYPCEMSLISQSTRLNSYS
Excerpt: The relaxin hormone is involved in the variety of biological functions in normal tissues and diseases. The role of relaxin is well-established in female reproduction and parturition, mammary gland and endometrial development, maintenance of myometrial quiescence during pregnancy. Relaxin signaling through its G protein-coupled receptor (GPCR) RXFP1 results in ECM remodeling through regulation of collagen deposition, cell invasiveness, proliferation and overall tissue homeostasis. […] Recombinant human relaxin (rhRlx) is currently being tested in clinical trials as a protective agent in congestive heart failure, in treating severe preeclampsia, and as an anti-fibrotic agent in systemic sclerosis.
Upon relaxin binding RXFP1 activation leads to the activation of adenylate cyclase (AC) via Gs. cAMP will activate PKA, which phosphorylates many signaling proteins. Thus, detection of cAMP increase is an easy and reliable indication of relaxin receptor activation. To screen for agonists of the relaxin receptor, a THP1 cell line stably transfected with RXFP1 was used. RXFP1 activation was assayed by changes in cAMP levels as detected with a time-resolved fluorescence energy transfer (TR-FRET) cAMP detection kit.
NIH Chemical Genomics Center [NCGC]
NIH Molecular Libraries Probe Production Centers Network [MLPCN]
Assay Submitter (PI): Alexander Agoulnik
NCGC Assay Protocol Summary:
This is a cell-based assay for cAMP second messenger response to screen for agonists of the RXFP1 receptor. The assay was conducted in the presence of a PDE4 inhibitor (Ro 20174). The cells were lysed and the cAMP levels were measured with a TR-FRET cAMP kit. Presence of cAMP in the cell lysate disrupts binding between the cryptate-labeled anti-cAMP and d2-labeled cAMP pair, leading to a decrease in the TR-FRET signal. Data were normalized to the controls for basal activity (buffer only) and 100% activity (29 nM porcine relaxin). The EC50 values were determined from concentration-response data modeled with the standard Hill equation
1536-well assay protocol for the THP1 RXFP1 cAMP assay:
(1) Add 3 ul THP1 RXFP1 cell culture. 2000 cells/well in DMEM/F12, 10% FBS, 1x Pen/Strep (dispensed offline with MultiDrop Combi).
(3) Add 23 nl compounds in DMSO solution. Final concentration was 0.5 - 58 uM.
(4) Incubate 30 min at 37C, 5% CO2.
(5) Add 1 ul cAMP-d2 in lysis buffer (HTRF cAMP HiRange kit, CisBio).
(6) Add 1 ul anti-cAMP antibody-cryptate in lysis buffer (HTRF cAMP HiRange kit, CisBio).
(7) Incubate 30 min at room temperature.
(6) Detect the assay plate in a ViewLux plate reader (PerkinElmer) with Ex=320 nm, Em1=615 nm and Em2=665 nm.
Keywords: relaxin, RXFP1, RXFP2, G-protein coupled receptor, cAMP, agonist, high throughput screening, MLSMR, MLSCN, NIH Roadmap, qHTS and NCGC
In the case of CCOC(=O)CCCCC(=O)c1[nH]c(=O)[nH]c1CSc1nnc2c3cc(Br)ccc3n(C)c2n1, the Potency is reported as 8.68 µM (active).
Cc1cc(C)c(C(=O)CSc2n[nH]c(=O)n2C2CC2)cc1C was tested, and the Potency was “inactive”.
With CCNc1nc(NCC)nc(N(C)/N=C/c2ccco2)n1 the Potency was “inactive”.
With N#Cc1c(N)nc(SCC(=O)C23CC4CC(CC(C4)C2)C3)c(C#N)c1-c1ccc(Cl)cc1 the Potency was 12.3 µM (active).
With COc1cccc(C(=O)CSc2nnc(-c3cc(OC)cc(OC)c3)o2)c1 the Potency was 12.3 µM (active).
In the case of O=C(Nc1ccccc1C(=O)NCc1ccccc1)c1ccco1, the Potency is reported as “inactive”.
COc1ccc(CNC(=O)CN2C(=O)NC(C)(c3cccc(Br)c3)C2=O)cc1 (stereo not given) was tested, and the Potency was “inactive”.
In the case of COc1ccc(CC(=O)N/N=C/c2cccnc2)cc1OC, the Potency is reported as “inactive”.
In the case of CCC(=O)Nc1ccc(NC(=O)CSc2nc3c(c(=O)n(C)c(=O)n3C)n2CC)cc1, the Potency is reported as 43.6 µM (active).
CC(C(=O)OCC(=O)N(C)C1(C#N)CCCCC1)N1C(=O)c2ccccc2C1=O (stereo not given) was tested, and the Potency was 15.4 µM (active).
With CCOC(=O)CNC(=O)CSc1ccc2nnc(-c3cccnc3)n2n1 the Potency was “inactive”.
In the case of COC(=O)c1sc(N2C(=O)C(O)=C(C(=O)c3ccc(C)o3)C2c2ccc(F)cc2)nc1C (stereo not given), the Potency is reported as 2.75 µM (active).
For O=C1/C(=C/c2ccc(O)c(O)c2)Oc2cc(O)ccc21, the Potency was “inactive”.
In the case of COc1cccc(CNC(=O)c2ccc(CS(=O)Cc3ccc(C)cc3)o2)c1 (stereo not given), the Potency is reported as “inactive”.
In the case of Cn1c(=O)c2sccc2n2c(CCCC(=O)NCc3ccco3)nnc12, the Potency is reported as 34.6 µM (active).
With CC(=O)c1c(C)[nH]c(C(=O)OCc2cc(=O)n3cc(Br)ccc3n2)c1C the Potency was 8.68 µM (active).
With COc1ccc(CN2C(=O)c3cccnc3C2=O)cc1S(=O)(=O)NC1CCCCC1 the Potency was 19.5 µM (active).
For CC(C)n1c(SCC(=O)N2CCN(C(=O)c3ccco3)CC2)nc2c1c(=O)n(C)c(=O)n2C, the Potency was 6.9 µM (active).
O=[N+]([O-])c1cc2c(c(CSc3nnc4ccccn34)c1)OCOC2 was tested, and the Potency was 13.8 µM (active).
For CCS(=O)(=O)Nc1cccc(-c2ccc3nnc(-c4cccnc4)n3n2)c1, the Potency was 27.5 µM (active).
With CCOP1(=O)OCC2OC(n3cnc4c(N)ncnc43)C(O)C2O1 (stereo not given) the Potency was 8.7 µM (active).
NS(=O)(=O)c1ccc(CCNC(=O)C2CCN(c3ncnc4c3nc3n4CCCCC3)CC2)cc1 was tested, and the Potency was 27.5 µM (active).
For Cc1cc2nc3ccc(=[N+](C)C)cc-3sc2cc1N, the Potency was “inactive”.
With Cc1ccc2[nH]c3c(=S)nc[nH]c3c2c1 the Potency was 6.9 µM (active).
With CCN(c1ccccc1)S(=O)(=O)c1ccc(OC)c(NC(=O)C2CC(=O)N(Cc3ccccc3)C2)c1 (stereo not given) the Potency was “inactive”.
For CCN(CC)CCCN1C=C2C(=O)C(C)(OC(=O)C3CCCC3)C(=O)C=C2C=C1c1ccsc1 (stereo not given), the Potency was “inactive”.
In the case of CCC(=O)Nc1ccc(-n2nnnc2SCC(=O)NNC(=O)c2ccco2)cc1, the Potency is reported as “inactive”.
In the case of Cc1ccccc1NC(=O)c1ccccc1NC(=O)c1ccco1, the Potency is reported as “inactive”.
For CC(C)(C)C(=O)Nc1ccccc1C(=O)NCc1ccco1, the Potency was “inactive”.
In the case of Cc1cc(NC(=O)c2ccccc2F)nc2c1c(=O)oc1ccccc12, the Potency is reported as 19.4 µM (active).
For CCOC(=O)c1sc(=NC(=O)c2ccc(S(=O)(=O)N(C)c3ccccc3)cc2)n(C)c1C, the Potency was 34.6 µM (active).
CCC1(C)Cc2c(sc3c2c2ncnn2c2nnc(SCC(=O)NCc4ccco4)n32)CO1 (stereo not given) was tested, and the Potency was 11 µM (active).
In the case of Cc1cccc(NC(=O)c2ccccc2NC(=O)C2CCCCC2)c1C, the Potency is reported as “inactive”.
For Cc1ccc(-c2ccc3nnc(SCC(=O)NCC4CCCO4)n3n2)cc1 (stereo not given), the Potency was “inactive”.
With Cc1cc(Br)c2nc3c(c(C(=O)O)c2c1)CCCCC3 the Potency was 3.08 µM (active).
For COc1ccc(CN2C(=O)c3cccnc3C2=O)cc1S(=O)(=O)NC1CCCCC1C (stereo not given), the Potency was 27.5 µM (active).
With O=C(Nc1ccccc1C(=O)N1CCNCC1)c1ccco1 the Potency was “inactive”.
Cc1cccc(N2C(=O)C(O)=C(C(=O)c3cccs3)C2c2ccc(C(C)C)cc2)n1 (stereo not given) was tested, and the Potency was “inactive”.
S=c1nc[nH]c2c1[nH]c1ccc(Cl)cc12 was tested, and the Potency was 1.55 µM (active).
With CN(C)c1ccc(C(=S)N2CCN(S(=O)(=O)c3ccccc3)CC2)cc1 the Potency was “inactive”.
